Experimental data published in PubChem BioAssay AID2391 (Southern Research Specialized Biocontainment Screening …, 2010).
Screen size: about 310,000 compounds; about 410 (0.13%) were called active. About 2% were inconclusive and are not listed. How the calls were made is not given here. The list is a sample of the results. Entries with a potency or affinity are not part of this list.

Experiment: inhibition of RSV-induced cytopathic effect – HEp-2 cells, primary 10 µM value included (AID 2391)
Settings: at 10 µM, active compounds read high

CPE inhibition, inactive:
Cc1c(NC(=S)NC(=O)c2ccc(-c3ccc(Cl)cc3)o2)cccc1C(=O)O 53.5%, O=C(O)c1ccc(NC(=S)NC(=O)c2ccc(-c3ccc(Br)cc3)o2)cc1 10.7%, O=C(NC(=S)Nc1ccccc1O)c1ccc(-c2ccc(Cl)cc2)o1 -1.25%, Cc1cc(O)c(NC(=S)NC(=O)c2ccc(-c3ccc(Cl)cc3)o2)cc1C 11.3%, COC(=O)c1ccccc1NC(=O)c1ccc(-c2ccc(Br)cc2)o1 4.75%, Cc1ccc(NC(=S)NC(=O)c2ccc(-c3ccc(Cl)cc3)o2)c(O)c1 1.42%, O=C(N/C(=C/c1cccc([N+](=O)[O-])c1)C(=O)N1CCCCC1)c1ccco1 -0.57%, Cc1ccc(S(=O)(=O)NC(C)(C)CN2CCNCC2)cc1 -0.5%, O=C(CCCCCN1C(=O)c2cccc3cccc(c23)C1=O)N1CCOCC1 2.04%, CCCc1c(NC(=O)Nc2ccc(F)cc2)cnn1-c1ccc(Cl)cc1 4.89%, CCCc1c(C(=O)Nc2ccc(F)cc2)cnn1-c1ccccc1 3.97%, O=C(c1ccco1)N1CCN(c2ccccc2F)CC1 0.67%, CCN(CC)C(=O)N1c2ccccc2Sc2ccccc21 11.5%, CNC(=O)N1c2ccccc2C=Cc2ccccc21 0.96%, Cc1ccc(NC(=O)c2cccs2)cc1NC(=O)c1ccccc1Cl 2.07%, COc1cccc(C(=O)Nc2cc(NC(=O)c3cccs3)ccc2C)c1 10.5%, COc1cc(NC(=S)NC(=O)c2c(OC)cccc2OC)ccc1NC(=O)c1cccs1 2.67%, COc1cc(NC(=S)NC(=O)c2cc(C)cc(C)c2)ccc1NC(=O)c1cccs1 7.54%, CCCCN(C)CCNC(=O)c1cn(C)c(=O)c2c1c1ccccc1n2C 1.07%, COc1ccc(OC)c(C2C(C#N)=C(N)N(N(C)C)C3=C2C(=O)CC(C)(C)C3)c1 (centres undefined) 1.69%, Nc1ccc2nc(SCC(=O)N3CCOCC3)sc2c1 0.05%, CCN(CC)CCNC(=O)c1ccc(NC(=O)Cc2ccccc2F)cc1 -0.24%, COc1ccc(Cl)cc1NC(=O)NCc1cccnc1 2.51%, Nc1nnnn1/N=C/c1ccc(F)cc1 1.72%, Nc1nnnn1/N=C/c1ccc(Br)cc1 7.9%, O=C(COc1ccccc1[N+](=O)[O-])OCCCOC(=O)COc1ccccc1[N+](=O)[O-] 0.68%, CCN1/C(=C2\C(=O)N(C)C(=S)N2c2ccccc2)C=Cc2ccccc21 1.96%, CC1(C)Cc2cccc(OCC(=O)Nc3nccs3)c2O1 1.37%, CC1(C)Cc2cccc(OCC(=O)Nc3cccnc3)c2O1 0.28%, COc1ccc(C)cc1Nc1n[n+](-c2ccccc2)c(-c2cc(OC)c(OC)cc2Br)s1 13.7%, COC(=O)c1cc(NS(=O)(=O)c2ccc(NCc3cccnc3)c([N+](=O)[O-])c2)cc(C(=O)OC)c1 1.44%, COc1ccccc1NC(=O)N1CCN(c2ccc3nnc(-c4ccc(F)cc4)n3n2)CC1 20.8%, CCSc1ccccc1C(=O)N1CCC2(CC1)CC(=O)c1ccccc1O2 2.51%, Cc1ccccc1NC(=O)COc1cccc2c1CCNC2=O -2.82%, COc1cccc(NC(=O)COc2cccc3c2CCNC3=O)c1 -2.16%, CCOC(=O)NC(Nc1ccc(C)cn1)(C(F)(F)F)C(F)(F)F 0.51%, Cc1cccc(C(=O)NC2CCN(CC(=O)N3CCOCC3)CC2)c1 0.56%, c1ccc(-c2nnc3ccc(N4CCCC4)nn23)cc1 13.9%, O=C(c1ccc(Br)o1)N1CCN(c2ccc3nnc(-c4ccc(F)cc4)n3n2)CC1 1.21%, COc1cc(F)ccc1CN1CCC(n2nccc2NC(=O)C2CCOC2)CC1 (centres undefined) -1%, Cc1cc(C(=O)Cn2nnc3ccccc3c2=O)c(C)n1-c1c(C)n(C)n(-c2ccccc2)c1=O 2.35%, COc1ccc(-n2c(C)cc(C(=O)Cn3nnc4ccccc4c3=O)c2C)cc1 2.15%, CN(C)c1ccc(CN(CC2CCCO2)C(=O)c2cccs2)cc1 (centres undefined) -0.5%, Cn1c(=O)c2c(n(Cc3ccccc3)c1=O)NC(=O)C2CC(=O)O (centres undefined) 0.62%, Cc1ccccc1OCCC(=O)Nc1ccc2c(C)cc(=O)oc2c1 1.79%, CCC(C)n1c(SCC(=O)Nc2ccccc2C(F)(F)F)nc2ccsc2c1=O (centres undefined) 13.6%, COCCN(C(=O)C(C)C)c1nnc(-c2ccc(C)cc2)s1 1.29%, COCCN(C(=O)C1CC1)c1nnc(-c2cccc(C)c2)s1 14%, C=CCc1cccc(/C=N/NC(=O)c2ccccc2OC)c1O 4.29%, O=C(O)c1ccccc1Nc1ccccc1C(=O)O 0.65%, O=C(O)c1ccccc1Nc1ccccc1 2.02%, COc1ccc(Nc2ccccc2C(=O)O)cc1 -0.36%, O=C(O)c1cc([N+](=O)[O-])ccc1Nc1ccccc1 2.12%, O=C(NCCOc1ccccc1Cl)c1ncn[nH]1 0.27%, CSc1ccc(S(=O)(=O)NCCSC(C)(C)C)cc1 -1.64%, COc1cc(CC2COC(c3ccc(O)c(OC)c3)C2COC(C)=O)ccc1O (centres undefined) 5.55%, CCOC(=O)CCCNC(=O)CCNC(=O)c1ccc(OCCC(C)C)cc1 -2.65%, Cc1ccc(C(=O)N2CCN(c3ccc(NC(=O)c4cccs4)cc3)CC2)cc1 3.02%, Cc1ccc(OCc2cc(C(=O)NCc3cnn(-c4cccc(F)c4)c3)no2)cn1 -0.86%, Cc1nn(-c2ccccc2)c(C)c1/C=N/N1CCN(c2ccccc2)CC1 2.1%, Cc1nn(-c2ccccc2)c(C)c1/C=N/O 5.01%, CC(=O)N1c2ccccc2Nc2ccccc21 0.92%, CC(C)(C)C(=O)CC1(O)C(=O)N(Cc2ccccc2)c2ccccc21 (centres undefined) 1.23%, Cc1cc(C)cc(NC(=O)CSc2nc3ccccc3nc2N2CCCCC2)c1 -0.51%, COc1ccc(NC(=O)CSc2nc3ccccc3nc2N2CCCC2)cc1 5.07%, Cc1cccc(NC(=O)CSc2nc3ccccc3nc2N2CCCC2)c1 43.3%, COc1cccc(NC(=O)CSc2nc3ccccc3nc2N2CCOCC2)c1 1.87%, O=C(CCN1c2ccccc2Sc2ccccc21)OCC(=O)N1CCN(C(=O)c2ccco2)CC1 5.26%, Cc1cc(C)cc(NC(=O)c2ccc(CNc3c(N4CCCC4)c(=O)c3=O)cc2)c1 2.89%, CCOC(=O)/C(C#N)=C/c1c(N2CCN(C)CC2)nc2c(C)cccn2c1=O 1.42%, COc1ccc(NC(=S)N2CCN(c3ccccc3)CC2)c(OC)c1 3.36%, CC(Sc1n[nH]c(N)n1)C(=O)Nc1ccccc1-c1ccccc1 (centres undefined) -0.4%, OCC1(CCOc2ccccc2)CCN(Cc2ccncc2)CC1 -0.49%, CCOC(=O)C1(CCOc2ccccc2)CCN(Cc2cccn2-c2ncccn2)CC1 -2.95%, COc1cc(OC)c(OC)cc1/C=N/NC(=O)c1cccc(S(=O)(=O)N2CCOCC2)c1 0.2%, Cc1cccc(NC(=O)C2CCN(S(=O)(=O)c3ccc4c(c3)NC(=O)CO4)CC2)c1C 0.6%, O=C(O)c1[nH]c2ccc(Cl)cc2c1CC(=O)N1CCN(C(=O)c2ccco2)CC1 0.74%, O=C(c1cc2cc(Cl)ccc2[nH]1)N1CCN(C(=O)c2ccco2)CC1 1.05%, CCOc1ccc(-c2nnc3ccc(SCC(=O)N4CCCCC4)nn23)cc1 1.74%, CCOc1ccc(CNC(=O)CCCn2nc(C)c3c(C)n(-c4ccc(C)cc4)nc3c2=O)cc1 12.6%, COc1cccc(C(=O)NC(=S)Nc2ccc(Cl)c(C(=O)O)c2)c1 1.26%, Cc1cccc(Nc2c([N+](=O)[O-])cc(C(=O)N3CC(=O)Nc4ccccc43)cc2[N+](=O)[O-])c1 3.38%, Cc1ccc(Nc2c([N+](=O)[O-])cc(C(=O)N3CC(=O)Nc4ccccc43)cc2[N+](=O)[O-])c(C)c1 -0.4%, CCOc1cc(/C=C/c2nc3cc(C)c(C)cc3s2)ccc1OCC(=O)N1CCOCC1 15.4%, Cc1nn(C)c(Cl)c1CN1CCCC(CO)(Cc2cccc(Cl)c2)C1 (centres undefined) 68.4%, Cn1cc(CN2CCCC(CO)(Cc3ccccc3)C2)cn1 (centres undefined) -1.49%, CCN1CCCC(CO)(Cc2ccccc2)C1 (centres undefined) -0.72%, Cc1nn(C)c(Cl)c1CN1CCCC(CO)(Cc2ccccc2)C1 (centres undefined) 62.6%, O=C(COC(=O)c1ccc(F)cc1F)Nc1cccnc1Cl 1.68%, CSc1nc(N)c(NC(=O)c2ccc(Br)o2)c(=O)[nH]1 0.99%, CCOC(=O)c1c(C)[nH]c(C(=O)NCc2ccccn2)c1C -0.66%, COc1ccc(NC(=S)NCCc2c(C)[nH]c3ccc(OC)cc23)cc1 1.21%, COc1ccc(NC(=O)CCn2c(=O)c3cccn3c3ccccc32)cc1 3.29%, COc1ccc(NC(=O)CCn2c(=O)c3cccn3c3ccccc32)c(OC)c1 8.66%
